Rows were chosen to be rich in hits. Some 0.8% of all compounds tested hit in one or more screens of this group.
Tb PFK inh – inhibitors of T. brucei phosphofructokinase. T. brucei PFK, ADP-Glo luminescence. Potency, µM (titrated, usually from 57.5 µM), for the others: top-dose activity, negative = inhibition, hits mostly inhibitors. hit rate 0.17% among 330,000. AID 485367;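 further: potency means the concentration at half of the fitted maximal effect; 0% = uninhibited 1x PFK enzyme wells and -100% = no-enzyme wells; nearly all actives have a fitted effect of over 60% in size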
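ADP-Glo luminescence quantified ADP after 45 min at room temperature, with 1.25 nM T. brucei PFK, 0.1 mM ATP and 0.5 mM fructose-6-phosphate in pH 8.0 TEA buffer. qHTS titrations up to 57 µM; curves classified by quality.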
PGK inhibitor – blocks T. brucei phosphoglycerate kinase; hit rate 0.043% among 380,000; Potency, µM (highest dose often 57.5 µM), inactives show at the highest dose activity change, negative = inhibition, actives largely listed as inhibitors; PGK/GAPDH coupled, Kinase-Glo luminescence, 60 min; P07378; further: potency means the concentration at half of the fitted maximal effect; nearly all actives have a fitted effect of over 60% in size
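Luminescent ATP detection (Kinase-Glo Plus) follows a 60-minute room-temperature incubation, with wells lacking PGK as controls. Buffer: 100 mM TEA (pH 7.6), 5 mM MgCl2, 0.01% Tween-20. Coupling enzyme GAPDH (100 nM final) supplies unstable 1,3-BPG in-well.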
TDP1 block – blocks human tyrosyl-DNA phosphodiesterase 1; Potency, µM (doses to about 130 µM), inactives show at the top dose activity change, negative = inhibition, most hits filed as inhibitors; recombinant TDP1, AlphaScreen DNA substrate cleavage; AID 485290; hit rate 0.28% among 350,000; further: potency means the concentration at half of the fitted maximal effect; nearly all actives have a fitted effect of over 40% in size
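AlphaScreen read-out: signal falls as enzyme removes the 3' tyrosine-FITC from a 5'-biotinylated DNA oligo (15 nM, 5 min, RT). Enzyme was E. coli-made recombinant Tdp1 at 1 nM, exposed to compound for 15 min beforehand; beads 10 ug/ml, 10 min.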
APE1 inh-1 – APE1 (human) endonuclease inhibition; recombinant APE1, TAMRA/BHQ-2 abasic DNA cleavage fluorescence; Potency, µM (series often up to 65.8 µM), without a hit: at the highest dose activity change, negative = inhibition, hits mostly inhibitors; hit rate 0.35% among 350,000; AID 2517;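 further: potency means the concentration at half of the fitted maximal effect; plate controls were vehicle for no effect and reference inhibitor for full effect; nearly all actives have a fitted effect of over 55% in size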
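Step 1: APE1 (0.75 nM) with compound, 15 min RT. Step 2: add 50 nM fluorophore/quencher THF duplex. Step 3: three fluorescence reads 60 s apart (525/598 nm); read 3 minus read 1 = reaction progress.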
PI4K2A block – PI4K2A (human) kinase inhibition | hit rate 0.13% among 420,000 | Q9BTU6 | activity change, negative = inhibition, % at 76.9 µM | purified PI4K2A, ADP-Glo luminescence, 1 h; hits give low values; in the data active means activity change below about -50%; inconclusive means mostly about -30% to -49%;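 further: -100% = wells without enzyme as full effect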
Target sequence (Q9BTU6 whole entry, looked up): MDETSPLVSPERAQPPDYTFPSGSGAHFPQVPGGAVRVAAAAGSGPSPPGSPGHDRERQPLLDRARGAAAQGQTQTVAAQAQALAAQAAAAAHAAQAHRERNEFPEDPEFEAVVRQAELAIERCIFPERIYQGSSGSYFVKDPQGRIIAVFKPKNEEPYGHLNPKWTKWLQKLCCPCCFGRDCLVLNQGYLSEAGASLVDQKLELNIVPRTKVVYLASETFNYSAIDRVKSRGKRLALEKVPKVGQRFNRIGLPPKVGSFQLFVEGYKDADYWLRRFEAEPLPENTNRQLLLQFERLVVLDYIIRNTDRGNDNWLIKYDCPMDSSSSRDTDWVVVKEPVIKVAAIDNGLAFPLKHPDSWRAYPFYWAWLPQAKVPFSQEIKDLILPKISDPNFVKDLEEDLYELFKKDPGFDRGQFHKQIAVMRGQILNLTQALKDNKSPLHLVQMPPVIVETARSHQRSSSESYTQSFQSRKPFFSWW
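In this quantitative HTS, ADP production by PI4K2A was quantified luminescently after 1 h at ambient temperature; 100 microM adenosine served as plate-quality control.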
FEN1 inhibitor – blocks human flap endonuclease 1. Recombinant FEN1 flap cleavage, fluorescence, 15 min. hit rate 0.35% among 390,000. Potency, µM (doses to about 114 µM), inactives show at the highest dose activity change, negative = inhibition, usual class: inhibitors. P39748; further: potency means the concentration at half of the fitted maximal effect; nearly all actives have a fitted effect of over 65% in size
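In this screen, 50 nM flap DNA substrate was added to 10 nM FEN1 pretreated with compound for 15 min at room temperature; cleavage was followed with reads at 0 and 15 min, and Hill fitting gave concentration–response parameters.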
DNA dye displace – displaces fluorescent dye from DNA, flagging APE1 artifacts | shares compounds with APE1 inh-1 | DNA fluorescent dye displacement counterscreen, fluorescence | Potency, µM (doses to about 28.5 µM), for the others: at the top dose activity change, negative = inhibition, most hits filed as inhibitors | hit rate 7% among 480;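 further: loss of thiazole orange fluorescence as the dye is displaced from duplex DNA; potency means the concentration at half of the fitted maximal effect; 0% = ThO with dsDNA and no compound and -100% = ThO without dsDNA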
Endo IV inh – counter-screen for APE1 inhibitors: inhibitors of E. coli endonuclease IV; Potency, µM (series often up to 27.1 µM), without a hit: at the highest dose activity change, negative = inhibition, most hits filed as inhibitors; shares compounds with APE1 inh-1; E. coli Endo IV, fluorogenic AP-site DNA cleavage; hit rate 4% among 560;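 further: potency means the concentration at half of the fitted maximal effect; plate controls were uninhibited enzyme wells for no effect and no enzyme buffer wells for full effect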
APE1 inh-2 – confirmation of inhibitors of human APE1 endonuclease | purified APE1, fluorogenic abasic-site DNA cleavage | Potency, µM (top dose mostly 57.1 µM), inactives show at the top dose activity change, negative = inhibition, hits mostly inhibitors | hit rate 44% among 750 | shares compounds with APE1 inh-1; further: potency means the concentration at half of the fitted maximal effect; nearly all actives have a fitted effect of over 30% in size
APE1 FP – displaces DNA from human APE1 in FP assay. APE1 binding to TAMRA-labelled double-stranded DNA, fluorescence polarization displacement. shares compounds with APE1 inh-1. AID 2573. Potency, µM (series often up to 28.5 µM), without a hit: at the highest dose activity, negative = inhibition, actives largely listed as inhibitors. hit rate 7% among 480; further: potency means the concentration at half of the fitted maximal effect
Active calls of the source: *; i = inactive; ? = inconclusive; · = no result given; [ ] = remark or other dose. Unless noted, the call rests on the fitted dose curve; in most records, active means well fitted curve in the direction sought with a large enough effect; inconclusive means small, poorly fitted or top-dose-only effect, or another doubt; inactive means no such curve, though single readings can be large; an effect the other way counts as inactive or inconclusive. Unless noted, on the % scale 0 is the no-effect control and ±100 the full control effect.

SMILES	Tb PFK inh	PGK inhibitor	TDP1 block	APE1 inh-1	PI4K2A block	FEN1 inhibitor	APE1 inh-2	others
CCOC(=O)c1sc2nc3c(SCCC(=O)O)cc(C(=O)c4cc(OC)ccc4O)cn3c(=O)c2c1C	-1%	-15%	·	1.6µM*	-3	?	2.2µM*	DNA dye displace=?;Endo IV inh=11%;APE1 FP=?
O=C(/C=C/c1ccc(O)c(O)c1)OC1C(O)CC(OC(=O)/C=C/c2ccc(O)c(O)c2)(C(=O)O)CC1O (configuration not stated)	0%	-14%	-9%	?	2	-2%	-11%[24.4 µM]	DNA dye displace=-7%;Endo IV inh=104%;APE1 FP=?
COC(=O)c1ccccc1S(=O)(=O)Nc1cc(=O)c2ccccc2[nH]1	·	·	2%	·	·	·	·
COc1ccc(/C=C/C(=O)NCc2ccccn2)cc1	1%	4%	1%	0%	-5	2%	·
CCCCC1=CC2=C(c3ccco3)C(=O)C(C)(OC(=O)c3ccc(OC)cc3)C(=O)C2=CN1Cc1ccco1 (configuration not stated)	3%	-7%	·	7.1µM*	?	-2%	?	DNA dye displace=-9%;Endo IV inh=-3%;APE1 FP=-4%
O=C(Cn1c(=O)n(Cc2ccco2)c(=O)c2c3c(sc21)CCCCC3)Nc1ccccc1	-14%	-5%	·	11µM*	-25	?	?	DNA dye displace=?;Endo IV inh=-5%;APE1 FP=-1%
O=C(NCCO)Nc1ccc2nc(-c3ccco3)c(-c3ccco3)nc2c1	1.9µM*	·	3%	-3%	·	·	·
COC(=O)c1ccccc1NC(=O)c1noc2c1CCC2	?	?	11µM*	?	-2	?	11µM*	DNA dye displace=?;Endo IV inh=24%;APE1 FP=?
C=C1c2cccc(O)c2C(O)=C2C(=O)[C@@]3(O)C(O)=C(C(N)=O)C(=O)[C@@H](N(C)C)[C@@H]3[C@@H](O)[C@H]12	·	·	·	·	·	·	-5%[24.4 µM]	DNA dye displace=-11%;Endo IV inh=24%;APE1 FP=?
COc1ccc2cc3cc(C(=O)NCc4cccs4)oc3nc2c1	-29%	-13%	32µM*	1%	-24	?	-12%
O=C(O)c1cc(O)c2c(c1)[C@H]([C@H]1c3cc(C(=O)O)cc(O)c3C(=O)c3c(O[C@@H]4OC(CO)C(O)C(O)C4O)cccc31)c1cccc(O[C@@H]3OC(CO)C(O)C(O)C3O)c1C2=O (some centres not stated)	·	·	·	·	·	·	0.71µM*	Endo IV inh=-30%[57.1 µM]
CC(=O)N1CCN(c2ccc(O)cc2)CC1	·	·	·	·	0	·	·
O=C(O)Cc1ccc2c(c1)C(=O)c1ccccc1CO2	·	·	·	·	-5	·	·
CC(=O)N1CCC(C(=O)Nc2ccccc2)(N(Cc2ccccc2)C(=O)c2cccnc2)CC1	0%	-10%	3%	?	-8	-10%	-5%[24.4 µM]	DNA dye displace=-12%;Endo IV inh=-4%;APE1 FP=?
O=C(O)c1ccc(-c2ccc(/C=C3\NC(=O)N(Cc4ccc(Cl)cc4)C3=O)o2)cc1	0%	-2%	13µM*	-31%	7	-2%	?
CCN(CC)CCCC(C)Nc1c2ccc(Cl)cc2nc2ccc(OC)cc12 (configuration not stated)	3%	·	11%	28µM*	-1	11µM*	16µM*	Endo IV inh=7.9µM*
COc1cccc(C2c3c(ncn(Cc4cccs4)c3=N)Oc3ccc4ccccc4c32)c1 (configuration not stated)	·	·	5%	·	·	·	·
CCOc1cc(/C=C2\C(=O)N(c3ccc(C(N)=O)cc3)N=C2C)ccc1OC(=O)c1cccs1	-6%	-8%	4%	28µM*	?	-2%	-7%[24.4 µM]	DNA dye displace=?;Endo IV inh=-10%;APE1 FP=-6%
O=C1c2cccc([N+](=O)[O-])c2C(=O)N1CCO	-6%	i	5%	10%	-3	20%	·
O=C(CNC(=O)C1CCCC1)OC(C(=O)Nc1cc(C(F)(F)F)ccc1Cl)c1ccccc1 (configuration not stated)	·	·	1%	·	·	·	·
COc1cc(O)cc2cc3c(c(O)c12)C(=O)CC(C)(O)O3 (configuration not stated)	0%	-5%	·	?	-13	?	14µM*	DNA dye displace=19%;Endo IV inh=5%;APE1 FP=?
COC(=O)C1CCN(C(=O)N2CCOCC2)CC1	2%	-5%	5%	1%	-4	-12%	·
Cc1cccc(OC(=O)Cn2c(C(F)(F)F)nc3ccccc32)c1	-6%	-2%	-8%	35µM*	0	-8%	?	DNA dye displace=-6%;Endo IV inh=3%;APE1 FP=-90%
O=C(c1ccc2nc(-c3ccco3)c(-c3ccco3)nc2c1)N1CCN(c2ncccn2)CC1	-17%	-5%	·	?	-20	-15%	?	DNA dye displace=?;Endo IV inh=-1%;APE1 FP=-13%
COC(=O)c1cc(=O)c(O)c2c(O)c(O)ccc2c1	·	·	·	1.3µM*	·	·	7.1µM*	Endo IV inh=-17%[57.1 µM]
Oc1ccc(Nc2ccccc2F)c2cccnc12	·	·	5%	·	-52*	·	·

Screens from PubChem BioAssay.
